IL1B NFkB inh: blocks IL-1B driven NFkB nuclear translocation in HUVEC cells; HUVEC IL-1B NFkB p65 nuclear translocation imaging; inhibition, % at 2 µM; 94,000 tested, 0.43% active;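 active means inhibition above about 30% together with a positive call from visual inspection of the well image, limit read from the data; inconclusive means inhibition above a set limit but visual check negative; inactive means inhibition not above a set limit, visual check negative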;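 further: nuclear over cytoplasmic p65 intensity ratio measured by imaging; 0% = IL-1B stimulated DMSO wells and 100% = unstimulated DMSO wells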
Smad3 FoxH1 inh: inhibitors of human Smad3 transcription factor binding; AID 630; inhibition, % at 25 µM; 88,000 tested, 0.29% active; TR-FRET Smad3/Dy647-FoxH1 peptide binding, europium anti-His;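 active means compounds that reduce the energy-transfer binding signal between the protein and its labelled peptide by more than half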;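 further: 0% = Smad3 plus labelled peptide maximal FRET and 100% = peptide-only background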
Target sequence (P84022 whole entry, looked up): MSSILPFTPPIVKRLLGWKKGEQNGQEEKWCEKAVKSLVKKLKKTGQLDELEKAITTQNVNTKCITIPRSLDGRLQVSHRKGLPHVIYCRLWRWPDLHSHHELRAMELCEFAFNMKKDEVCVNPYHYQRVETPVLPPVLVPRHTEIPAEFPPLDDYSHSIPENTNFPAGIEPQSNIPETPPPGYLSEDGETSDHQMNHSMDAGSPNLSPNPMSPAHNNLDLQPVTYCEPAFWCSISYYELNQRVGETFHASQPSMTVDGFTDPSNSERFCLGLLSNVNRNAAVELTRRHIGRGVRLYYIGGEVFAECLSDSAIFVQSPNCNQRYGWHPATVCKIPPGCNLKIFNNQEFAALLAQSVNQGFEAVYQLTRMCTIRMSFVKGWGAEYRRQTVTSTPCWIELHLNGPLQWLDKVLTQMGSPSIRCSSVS
HUVEC tox IL1B: HUVEC cytotoxicity counter-screen, IL-1B stimulated; HUVEC cell count loss, Hoechst imaging; 94,000 tested, 0.41% active; AID 845; cell count reduction, % at 2 µM;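 active means cell count reduction more than 3 SD above the screen-wide mean, cut at about 70% in these data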;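 further: normalized per plate to untreated control cells as the no-loss baseline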
IL1B NFkB pot: enhances IL-1B driven NFkB nuclear translocation; HUVEC IL-1B NFkB p65 nuclear translocation imaging; 94,000 tested, 0.3% active; activation, % at 2 µM;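 active means activation above 40%, about the mean plus 3 SD, also judged a hit on visual image review; inconclusive means activation above 40% but not a hit on visual review; inactive means activation not above 40% and no visual hit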;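 further: percent activation is computed from the nuclear over cytoplasmic p65 intensity ratio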
* hit, by the source's call; ? = inconclusive; . = not tested or not shown; [ ] = dose if it differs, or a comment. A selection: hits, their analogues and other compounds. The true share with any hit is near 1.2%.

SMILES	IL1B NFkB inh	Smad3 FoxH1 inh	HUVEC tox IL1B	IL1B NFkB pot
NCCNC(=S)S	.	57*	.	.
CC(=O)Nc1nnc(SCc2ccc(F)cc2)s1	6	0	80*	-6
Clc1ccc(-c2noc(CCCOc3ccccc3)n2)cc1	84*	3	-10	-84
Cc1cc(C)c2nc(C(F)(F)F)nc(NCCCN3CCCC3=O)c2c1	31*	-6	0	-31
CCn1c(SCC(=O)Nc2cccc(NC(=O)c3cccs3)c2)nnc1-c1ccncc1	-42	1	-40	42*
O=C(CSCc1ccc(F)cc1)N1CCOCC1	-10	-4	11	10
CCOCCCn1c(=N)c(C(=O)Nc2cc(C)on2)cc2c(=O)n3ccccc3nc21	10	6	-22	-10
O=C(O)C(Cl)(c1ccccc1)c1ccccc1	.	-8	.	.
O=C(NC1CCCC1)C1CC(=O)N(C2CCCCCCC2)C1 (stereo not drawn)	-15	6	-14	15
C[C@@H]1O[C@H](O)[C@@H](O)[C@H](O)[C@H]1O	.	10	.	.
C/C(=N\O)c1ccc2cc(Br)c3ccccc3c2c1	.	12	.	.
CN(CC(=O)Nc1ccccn1)S(=O)(=O)c1ccc(Cl)cc1	-16	-5	-20	16
O=C(NCCCN1CCCCCC1)c1ccc(CS(=O)(=O)Cc2ccccc2F)o1	-31	69*	-8	31
CCOc1ccc(OCC)c(NC(=O)c2ccc(CNc3c(N4CCOCC4)c(=O)c3=O)cc2)c1	-70	6	-3	70*
Cc1ccc(S(=O)(=O)N2CCOCC2)cc1NC(=O)Cn1ccsc1=N	-40	.	-4	40*
Oc1c(C(O)(c2ccccc2)c2ccc3ccccc3c2O)ccc2ccccc12	.	18	.	.
O=[N+]([O-])c1ccc2c(N=Nc3ccc4ccccc4c3O)c(O)cc(S(=O)(=O)O)c2c1	.	72*	.	.
COc1ccc2c(c1)C1(Nc3ccccc3-c3nc4ccccc4n31)C(=O)N2C (stereo not drawn)	7	3	5	-7
COc1ccc([N+](=O)[O-])cc1COc1ccc2c(-c3ccccc3)cc(=O)oc2c1	-4	.	70*	4
Cc1ccccc1NC(=O)/C(=C/c1ccco1)c1ccccc1	-31	1	-1	31
O=C1C2=C(Nc3cc([N+](=O)[O-])ccc3N2)O[C@H]1c1ccc([C@H]2OC3=C(Nc4ccc([N+](=O)[O-])cc4N3)C2=O)cc1	.	26	.	.
CCCCn1c(=O)nc2n(-c3ccccc3)c3ccccc3cc-2c1=O	-92	.	-52	92*
COc1ccc(NC(=O)C2CCCCN2N)cc1OC (stereo not drawn)	-41	-8	-38	41*
Cc1ccc(S(=O)(=O)O[C@@H]2[C@@H]3OC(C)(C)O[C@@H]3O[C@@H]2[C@@H]2COC(C)(C)O2)cc1	.	48	.	.
Cc1ccc(NC(=O)c2cc(NC(=O)CCC(=O)O)ccc2N2CCCCC2)cc1	5	-2	92*	-5
SMILES	IL1B NFkB inh	Smad3 FoxH1 inh	HUVEC tox IL1B	IL1B NFkB pot
CO[C@@H]1/C=C\O[C@]2(C)Oc3c(C)c(O)c4c(O)c(c(CN(C)C)c(O)c4c3C2=O)NC(=O)C(C)=C/C=C\[C@@H](C)[C@@H](O)[C@H](C)[C@@H](O)[C@H](C)[C@H](OC(C)=O)[C@@H]1C	.	5	.	.
COC(=O)c1ccc(CSc2ncnc3ccccc23)o1	-24	2	0	24
O=c1c2c3c(sc2nc2sc(C4CC4)nn12)CCCC3	88*	-9	78*	-88
Cn1c(=O)c2c(nc(C(=N)SCC(=O)O)n2C)n(C)c1=O	.	10	.	.
CN(C)C(=O)CN(C)S(=O)(=O)c1ccc(Cl)cc1	91*	-5	-5	-91
C[C@@]12C[C@H](O)[C@@H]3[C@H](CCC4=CC(=O)CC[C@]43C)[C@H]1CC[C@H]2c1csc(-c2ccccc2)n1	.	0	.	.
CCc1ccccc1NC(=O)/C(=C/c1ccco1)c1ccccc1	-4	81*[fluorescence artefact?]	-2	4
COc1ccccc1NC(=O)CSc1nnc(CNC(=O)COc2ccc(Cl)cc2)o1	-40	1	-26	40*
O=C(O)CCCc1ccc2ccc3ccccc3c2c1	.	-4	.	.
NC(=O)N1CCN(C(=O)c2ccco2)CC1	31*	1	84*	-31
O=C(O)C1C(C(=O)Nc2ccc(Cl)cc2)C2C=CC1C21CC1 (stereo not drawn)	-10	8	76*	10
O=C(NC1CCCC1)C1C2C=CC(C2)C1C(=O)N1CCOCC1 (stereo not drawn)	-1	-5	83*	1
O=C(O)[C@@H]1[C@H](C(=O)O)[C@@H]2C(=O)C=C[C@H]1N2Cc1ccccc1	.	8	.	.
CCNC(=S)N1CCN(CCN=CC2=C(O)CC(c3ccco3)CC2=O)CC1 (stereo not drawn)	8	15	4	-8
O=C(CNc1cccc2ccccc12)N/N=C/C(Br)=C/c1ccccc1	-2	1	3	2
Cc1ccc(NC(=O)COC(=O)CCC(=O)c2cccs2)cc1S(=O)(=O)N1CCOCC1	-48	.	-18	48*
CN(C)Cc1cnc2ccc(Cl)cn12	97*	.	87*	-97
CCN1CCCC1CNC(=O)CSc1cc(=O)n(C)c2cc(Cl)ccc12 (stereo not drawn)	12	53*[fluorescence artefact?]	-8	-12
O=C(O)[C@H]1CCCN1Cc1c[nH]c2ccccc12	.	-2	.	.
O=C(c1cc2n(n1)C(C(F)(F)F)CC(c1ccco1)N2)N1CCc2ccccc2C1 (stereo not drawn)	11	4	75*	-11
CSc1ccccc1NS(=O)(=O)c1ccc2c(c1)OCCO2	27	-18	70*	-27
O=S(=O)(Cc1cc(Sc2ccc(Cl)cc2)nc(-c2ccccc2)n1)c1ccccc1	-18	-5	11	18
C[C@]12CC[C@H](O)C[C@@H]1CC[C@H]1[C@H]2CC[C@]2(C)[C@@H]1CC[C@H]2c1cc(C(F)(F)F)n[nH]1	.	4	.	.
Cc1ccc(NC2=NC3(CCCCC3)N=C(N)N2)c(C)c1	97*	-3	41	-97
COc1cccc(CNCCNC(=O)c2ccco2)c1OC	-42	.	-26	42*
SMILES	IL1B NFkB inh	Smad3 FoxH1 inh	HUVEC tox IL1B	IL1B NFkB pot
C[N+]1(NCC[N@+]2(C)CCc3ccccc3C2)CCCCC1	.	95*	.	.
Cc1cccc(Cl)c1NC[C@H](O)CN1CCN(C)CC1	.	0	.	.
COCc1cc(Sc2c(Cl)cccc2Cl)nc(-c2ccccc2)n1	-7	.	88*	7
Cc1ccc(OCC(=O)Nc2sc3c(c2C#N)CCC3)cc1C	1	.	-10	-1
C[N+]1(C)CCO[C@](O)(c2ccccc2)C1	.	2	.	.
Cc1cc(C)cc(NC(=O)c2ccc(CNc3c(N4CCOCC4)c(=O)c3=O)cc2)c1	-1	1	-2	1
O=S(=O)(O)CCCc1cccc2ccccc12	.	7	.	.
COc1ccc(NC(=O)C2CCCO2)cc1OC (stereo not drawn)	2	72*	9	-2
N=C(N)SCCSC(=N)N	.	68*	.	.
CC(=O)c1sc(NC(=O)c2ccc(F)c(F)c2)nc1C	32*	.	-10	-32
Cc1ccc(-n2c(C)nn(-c3ncc(C(F)(F)F)cc3Cl)c2=O)cc1	5	8	14	-5
CC(=O)c1sc(N2C(=O)c3oc4ccccc4c(=O)c3C2c2ccc(C)o2)nc1C (stereo not drawn)	.	-1	.	.
NC1=N[C@@H](c2ccc(Cl)cc2)N(c2ccc(S(=O)(=O)Nc3ncccn3)cc2)C(N)=N1	.	52*	.	.
CC(C)[C@](N)(C(=O)O)c1ccccc1	.	-5	.	.
Cc1ccc(/C=C/C2=Cc3c(sc(NC(=O)CSc4n[nH]c(N)n4)c3C#N)C(C)(C)C2)o1	50*	0	-23	-50
CC1CCN(c2c(NCc3ccc(C(=O)N4CCc5ccccc54)cc3)c(=O)c2=O)CC1	-118	.	-3	118*

Screens (PubChem)
